Records with an inconclusive call do not appear. Active and inactive are the calls of the source. Calls come from the whole dose curve; as a rule, active = well fitted cell-killing curve with a large enough effect in the repeat runs; inconclusive = weak or mixed curves, or effect the other way; inactive = flat fitted curve, though single readings scatter.
assay: cAMP Responsive Elements (CRE) small molecule agonists, cell-based qHTS assay: qHTS cell viability counter screen (AID 2060914); conditions: CRE-bla HEK293T viability, CellTiter-Glo luminescence, 5 h; series mostly up to 92.4 µM; activity change, negative = cytotoxicity: at the top concentration; note: nearly all actives have a fitted effect of over 50% in size
Outline: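 Cytotoxicity counter screen multiplexed with the CRE-bla reporter assay in HEK 293T cells: 3 h compound exposure at 37 °C, followed by CellTiter-Glo luminescence measured in the same wells.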
% is set by controls: 0 for no effect and ±100 for the full control effect; potency is the fitted concentration of half-maximal effect.

| SMILES | activity change, negative = cytotoxicity | Potency |
| --- | --- | --- |
| CC1COC(Cn2cncn2)(c2ccc(Oc3ccc(Cl)cc3)cc2Cl)O1 (stereo not given) | -16.9% (inactive) | – |
| O=C(NCO)NCO | 8.93% (inactive) | – |
| Cc1ccn2nc(S(=O)(=O)Nc3c(F)cccc3F)nc2n1 | 4.77% (inactive) | – |
| S=C=NCCc1ccccc1 | -5.14% (inactive) | – |
| COC(=O)c1cncn1C(C)c1ccccc1 (stereo not given) | -7.65% [at 42.5 µM] (inactive) | – |
| [O-][Br+2]([O-])O | -5.52% [at 42.5 µM] (inactive) | – |
| CCOCN(C(=O)CCl)c1c(C)cccc1CC | – | inactive |
| c1ccc2c(c1)Sc1ccccc1N2CC1CN2CCC1CC2 (stereo not given) | -9.6% [at 42.5 µM] (inactive) | – |
| CC(c1ccccc1)(c1ccc(O)cc1)c1ccc(O)cc1 | -5.77% (inactive) | – |
| O=C(N[C@H]1N=C(c2ccccc2F)c2cccc3c2N(CC3)C1=O)c1cc2ccccc2[nH]1 | 7.02% [at 42.5 µM] (inactive) | – |
| C[N+](C)(C)CCCl | 1.28% (inactive) | – |
| NCCc1cc(O)c(O)cc1O | -13% [at 42.5 µM] (inactive) | – |
| CCCCCCCCCCCC[N+](C)(C)CCOc1ccccc1 | – | 61.1 µM (active) |
| Clc1ccc(-c2ccc(Cl)c(Cl)c2Cl)c(Cl)c1Cl | 0.404% (inactive) | – |
| c1cc2c(c(N3CCNCC3)c1)OCCO2 | 0.444% [at 42.5 µM] (inactive) | – |
| Cc1nc(N)nc(N)n1 | 0% (inactive) | – |
| ClC(Cl)(Cl)Cl | -4.63% (inactive) | – |
| N#CSCSC#N | – | inactive |
| CC(=O)c1ccc(-c2ccccc2)cc1 | 0.957% (inactive) | – |
| C=C(C)CCl | – | inactive |

| SMILES | activity change, negative = cytotoxicity | Potency |
| --- | --- | --- |
| C#CCO | 5.01% (inactive) | – |
| C[C@]12CCC(=O)C[C@@H]1CC[C@@H]1[C@@H]2CC[C@]2(C)[C@@H](O)CC[C@@H]12 | -14.3% (inactive) | – |
| O=S1(=O)OCC2C(CO1)C1(Cl)C(Cl)=C(Cl)C2(Cl)C1(Cl)Cl (stereo not given) | -17.9% (inactive) | – |
| COP(=O)(OC)O/C(=C/Cl)c1cc(Cl)c(Cl)cc1Cl | -3.67% (inactive) | – |
| Oc1cc(Cl)c(Cl)c(Cl)c1Cl | -18.2% (inactive) | – |
| CCCN(CC1CC1)c1c([N+](=O)[O-])cc(C(F)(F)F)cc1[N+](=O)[O-] | -21.4% (inactive) | – |
| CCN(CC)Cc1nccn1-c1ccc([N+](=O)[O-])cc1C(=O)c1ccccc1Cl | 0.724% [at 42.5 µM] (inactive) | – |
| FC(F)C(F)(F)OCC(Cn1cncn1)c1ccc(Cl)cc1Cl (stereo not given) | -19% (inactive) | – |
| CC(C)c1ccc(OP(=O)(Oc2ccc(C(C)C)cc2)Oc2ccc(C(C)C)cc2)cc1 | – | inactive |
| CCC[CH2][Sn]([CH2]CCC)([CH2]CCC)[O][Sn]([CH2]CCC)([CH2]CCC)[CH2]CCC | – | 1.34 µM (active) |
| Nc1ccc([N+](=O)[O-])cc1N | – | inactive |
| COc1nn(C(=O)NS(=O)(=O)c2ccccc2OC(F)(F)F)c(=O)n1C | -7.83% (inactive) | – |
| Clc1cccc(Cl)c1 | – | inactive |
| C[C@]12Cc3nonc3C[C@@H]1CC[C@@H]1[C@@H]2CC[C@@]2(C)[C@H]1CC[C@]2(C)O | – | 29.8 µM (active) |
| COP(=S)(OC)Oc1cc(Cl)c(Br)cc1Cl | -11.7% (inactive) | – |
| C[N+](C)(C)C | – | inactive |
| N#CCCl | -15.4% (inactive) | – |
| Cc1cc(N=Nc2ccccc2C)ccc1N | – | inactive |
| CCOP(=O)(OCC)O/C(=C/Cl)c1ccc(Cl)cc1Cl | -2.17% (inactive) | – |
| O=[N+]([O-])c1cccc2c([N+](=O)[O-])cccc12 | – | 61.4 µM (active) |
